Screening data (PubChem)
In the library only some 10% were active in any assay of this set; here they are far more common.
HP1b binding inh: HTS for Inhibitors of HP1-beta Chromodomain Interactions with Methylated Histone Tails; AlphaScreen HP1-beta / biotin-H3K9me3 peptide binding; Potency, µM (titrated, usually from 114 µM), inactives show at the top dose activity change, negative = inhibition, most hits filed as inhibitors; 390,000 tested, 0.56% active; AID 540317, 2011; also: nearly all actives have a fitted effect of over 70% in size
Target sequence (P83916 whole entry, looked up): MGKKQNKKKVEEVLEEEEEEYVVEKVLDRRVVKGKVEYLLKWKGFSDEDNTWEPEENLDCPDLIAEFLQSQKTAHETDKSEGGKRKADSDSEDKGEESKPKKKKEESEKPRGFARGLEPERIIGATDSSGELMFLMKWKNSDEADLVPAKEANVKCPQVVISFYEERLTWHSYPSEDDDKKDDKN
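HP1-beta protein (50 nM final) preincubated 30 min at room temperature with biotinylated H3(1-18)K9me3 peptide (50 nM) in PBS pH 7.4, 0.01% Tween-20, then compound added for 30 min. AlphaScreen streptavidin donor/nickel chelate acceptor beads (10 ug/mL final), 30 min dark, luminescence read.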
GLS inhibitor: qHTS for Inhibitors of Glutaminase (GLS); Glutaminase kidney isoform, mitochondrial (Homo sapiens), O94925; GLS enzymatic activity, qHTS titration; Potency, µM (titrated, usually from 45.5 µM), for the others: at the top dose activity change, negative = inhibition, usual class: inhibitors; 410,000 tested, 0.21% active; AID 624170, 2012; also: % is scaled to controls: 0 for no effect and ±100 for the full control effect
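Human kidney-isoform GLS in 45 mM KH2PO4 pH 8.2, 0.02% Tween-20, with compound, started with 1mM L-Glutamine (added stock). Glutamate oxidase/HRP/Amplex red coupled fluorescence read at start and after 30 min at RT.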
BAZ2B block: qHTS Assay for Inhibitors of BAZ2B | AlphaScreen BAZ2B-H3K14Ac peptide displacement | Potency, µM (top dose mostly 114 µM), inactives show at the top dose activity change, negative = inhibition, actives largely listed as inhibitors | 360,000 tested, 4.4% active | AID 504333, 2011; also: % is scaled to controls: 0 for no effect and ±100 for the full control effect; nearly all actives have a fitted effect of over 60% in size
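BAZ2B (50 nM) with biotin-H3(5-23)K14Ac peptide (50 nM) in PBS pH 7.4, 0.01% Tween-20, preformed 30 min, then compound 30 min at room temperature; top concentration 110uM. AlphaScreen streptavidin donor/nickel chelate acceptor beads (10 ug/mL final), 20 min dark, signal read.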
JMJD2A Tudor: qHTS Assay for Inhibitors of JMJD2A-Tudor Domain; Potency, µM (top dose mostly 114 µM), inactives show at the highest dose activity change, negative = inhibition, usual class: inhibitors; 390,000 tested, 4.4% active; Lysine-specific demethylase 4A (Homo sapiens), O75164; AlphaScreen JMJD2A-Tudor / H3K4me3 peptide binding; also: % is scaled to controls: 0 for no effect and ±100 for the full control effect; nearly all actives have a fitted effect of over 50% in size
G9a block: qHTS Assay for Inhibitors of Histone Lysine Methyltransferase G9a | AID 504332, 2011 | 350,000 tested, 8.8% active | G9a H3K9 monomethylation, AlphaScreen, 2 h | Potency, µM (doses to about 102 µM), for the others: at the top dose activity, negative = inhibition, hits mostly inhibitors; also: % is scaled to controls: 0 for no effect and ±100 for the full control effect; nearly all actives have a fitted effect of over 75% in size
Target sequence (Q96KQ7 913-1193 limits assumed): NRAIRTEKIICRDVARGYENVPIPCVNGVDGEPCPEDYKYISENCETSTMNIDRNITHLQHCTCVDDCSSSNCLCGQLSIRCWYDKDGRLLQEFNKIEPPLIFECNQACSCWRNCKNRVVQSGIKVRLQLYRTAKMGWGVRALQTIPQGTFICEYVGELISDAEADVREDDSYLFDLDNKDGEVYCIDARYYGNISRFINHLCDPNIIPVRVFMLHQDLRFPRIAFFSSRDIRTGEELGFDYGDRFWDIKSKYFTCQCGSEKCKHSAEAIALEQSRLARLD
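Quantitative HTS format: methyltransferase activity on a biotin-tagged H3K9 peptide is measured by AlphaScreen, using a rabbit anti-monomethyl-H3K9 antibody with streptavidin donor and anti-IgG acceptor beads. Final levels are 20 nM enzyme, 500 nM peptide, 20 uM SAM; 2 h RT.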
The depositor's hits bear a star; ? = inconclusive; nt = no result given; [ ] = remark or other dose. Calls follow the shape of the dose curve; as a rule, active = well fitted curve in the direction sought with a large enough effect; inconclusive = small, poorly fitted or top-dose-only effect, or another doubt; inactive = no such curve, though single readings can be large; an effect the other way counts as inactive or inconclusive. Potency is read from the fitted curve at half-maximal effect.

SMILES | HP1b binding inh | GLS inhibitor | BAZ2B block | JMJD2A Tudor | G9a block
Cc1c(OC(=O)c2ccc([N+](=O)[O-])cc2)c2c(c[n+]1C)COC(C)(C)OC2 | -3% | -13% | ? | 50µM* | nt
CCOC(=O)c1cc(S(=O)(=O)N2CCN(c3ccc(C)cc3C)CC2)[nH]n1 | -2%[57 µM] | 13% | 50µM* | ? | 4µM*
COc1ccc(-c2noc(CCC(=O)NCc3cccnc3)n2)cc1 | -4% | -15% | 7% | -16% | 5%
CC1=NN(c2ccccc2)C(=O)/C1=C\N(O)c1ccccc1 | 30% | 1% | -11% | ? | nt
Cc1ccc(NC(=O)CSc2nc(NS(=O)(=O)c3ccccc3)cc(=O)[nH]2)cc1 | -18% | 3% | ? | 50µM* | ?
CCCCN=C1NN=C(c2ccc3c(c2)OCCO3)CS1 | 18% | 0% | nt | -35% | 45µM*
Cc1cc(C(=O)CN2CCC(C)CC2)c(C)n1-c1ccccc1F | -2% | -8% | -7% | -25% | 50µM*
Cc1ccc(NC(=O)CSc2ccc(C(N)=O)cc2[N+](=O)[O-])cc1 | 20% | 3% | 2% | -13% | -8%[59 µM]
CC(=O)c1cccc(N(C(=O)c2ccco2)C(C(=O)NC2CCCC2)c2cccs2)c1 (stereo not given) | 26% | -7% | -3% | -19% | 5%[59 µM]
O=C1c2ccccc2C(Nc2ccc(F)c(Cl)c2)N1Cc1ccco1 (stereo not given) | 15% | -3% | ? | -30% | 45µM*
CN1CCN(S(=O)(=O)c2ccccc2)CC1 | 22% | -5% | -5% | -18% | 7%
Clc1ccc(OCCCNCc2ccccc2)c2ccccc12 | ? | -3% | 50µM* | 28µM* | nt
COc1ccc(C2(O)CN(c3ccccc3)C3=[N+]2CCS3)cc1OC (stereo not given) | 28% | -12% | 71µM* | -4% | -19%
O=C(CSc1nnc(-c2ccc(S(=O)(=O)N3CCCC3)cc2)n1CC1CCCO1)NC1CC1 (stereo not given) | 15% | 1% | -7% | -3% | 50µM*
Cc1ccc(S(=O)(=O)/N=C(/c2ccccc2)N(C)C)c(C)c1 | 17% | -2% | -2% | 4% | -2%
CCC(C)Nc1nc(-c2c[nH]c3ccccc23)cs1 (stereo not given) | ? | ? | 25µM* | 35µM* | 11µM*
CN(CC(=O)Nc1ccc(SC(F)F)cc1)C1CCCCC1 | 47% | 8% | -1% | 1% | 79µM*
CN1CCC(=NNC(=O)C(=O)NC2CCCCC2)CC1 | 8% | 8% | -12% | ? | -13%
O=C(/C=C/c1ccccc1)OC1CC(O)C2(O)C=CO[C@@H](OC3OC(CO)C(O)C(O)C3O)C12 (stereo not given in full) | nt | nt | nt | nt | -15%[2.33 µM]
CCCCC/C=C/C1=CC(=O)C[C@H](c2ccc3c(c2)OCO3)C1 | 49% | -1% | 32% | 35% | -15%[0.501 µM]
O=C(/C=C/c1ccc2c(c1)OCCCO2)c1ccccc1O | ? | 2% | ? | ? | ?
Cc1ccc2c(c1)-c1c(cnn1CC(=O)N1CCCN(Cc3ccccc3F)C1)CO2 | 16% | 5% | -5% | -29% | -4%
O=S(=O)(N/N=C/c1cccnc1)c1ccc(Cl)c(Cl)c1 | 13% | 11% | -5% | -16% | 18µM*
CC(=O)c1cc(-c2ccccc2)n(CC(=O)N2CCC(C)CC2)c1C | 0% | 2% | 50µM* | -11% | 21%[59 µM]
CC(=O)c1c(C)n([O-])c2cc(F)c(F)cc2[n+]1=O | 52% | -5% | -3% | -8% | 2%
Cc1ccc(/C=C(\C#N)C(=O)Nc2cccc(Br)c2)o1 | 33% | 1% | -9% | -12% | 4%[59 µM]
Cc1cc(C)n(CCOC(=O)c2sc3ccccc3c2Cl)n1 | 34% | -1% | 8% | 1% | -35%
N/C(CC1CC1(Cl)Cl)=N\OC(=O)c1ccccc1 (stereo not given) | 51% | 3% | -6% | 20% | nt
